mHTT CaM bind: mHTT-calmodulin interaction abrogation; P42858; AlphaScreen His-mHTT/GST-CaM binding, luminescence; inhibition, % at 15 µM; hit rate 3.6% among 190,000;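 further: 0% = both proteins with DMSO and 100% = one protein alone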
Pf apPOL inh: Pf-apPOL DNA polymerase inhibition; Recombinant Pf-apPOL, molecular beacon fluorescence, 1.5 h; inhibition, % at 10 µM; hit rate 0.25% among 210,000; AID 1794808
Starred values were filed as active, the others as inactive. Sampled rows, rich in hits. Any-hit rate of the full collection: about 3.5%. No stated cut-off is given here; in the data, active means inhibition above about 50%; inactive means the rest.

Results for COc1ccc(-c2nc(NCc3ccc(F)cc3)c3ccccc3n2)cc1OC ?
mHTT CaM bind: 87*; Pf apPOL inh: -4

How did O=C(Nc1ccc(-c2ccc(NC(=O)Nc3cccnc3)cc2)cc1)Nc1cccnc1 do in these assays?
mHTT CaM bind: 10; Pf apPOL inh: 3

What do the screens show for `COCCCNC(=O)c1cccc(Cl)c1`?
mHTT CaM bind: -8; Pf apPOL inh: 1

What do the screens show for `COc1ccc(Cc2noc(-c3ccccc3C)n2)cc1`?
mHTT CaM bind: -67; Pf apPOL inh: -8

How did O=[N+]([O-])c1cccc(-c2cc(-c3cccs3)cc(-c3ccccc3)n2)c1 do in these assays?
Pf apPOL inh: -7

What do the screens show for `COc1ccc(C(=O)Nc2sc3ccccc3c(=O)c2-c2cccs2)cc1OC`?
mHTT CaM bind: -5; Pf apPOL inh: -1

What do the screens show for `Cc1cccc(C)c1NC(=O)C1(NC(=O)c2cnccn2)CCCC1`?
mHTT CaM bind: 4; Pf apPOL inh: -4

Results for Cc1ccc(Nc2c3c4c(cccc4n(C)c2=O)C(=O)c2ccccc2-3)cc1 ?
mHTT CaM bind: 36; Pf apPOL inh: -2

What do the screens show for `O=C(NCc1ccc(N2CCCC2)cc1)c1ccc(N2CCNC(c3ccccc3)C2)nc1` (centres undefined)?
mHTT CaM bind: 79*; Pf apPOL inh: 0

What do the screens show for `Cc1onc(-c2ccccc2Cl)c1C(=O)Nc1ccc(F)c([N+](=O)[O-])c1`?
mHTT CaM bind: 23; Pf apPOL inh: -5

Results for CCCCC[C@H]1CN(CCc2ccccc2)C(=O)[C@@H]1CC(=O)NCc1ccc(OC)cc1 ?
mHTT CaM bind: 75*; Pf apPOL inh: -5

How did Cc1cccc(/C=C/c2ccc3cccc(O)c3n2)c1O do in these assays?
mHTT CaM bind: 38; Pf apPOL inh: -3

How did CC(C)NC(=O)c1ccccc1NC(=O)CN(c1ccccc1F)S(=O)(=O)c1ccccc1 do in these assays?
mHTT CaM bind: 3; Pf apPOL inh: 92*

Results for CCc1ccc(/C=C2\C(=O)Nc3ccc(Cl)cc32)cc1 ?
mHTT CaM bind: 44; Pf apPOL inh: -1

Results for COc1ccccc1-c1c(C(F)(F)F)oc2cc(OCC=C(C)C)ccc2c1=O ?
mHTT CaM bind: -8; Pf apPOL inh: 1

How did Cc1c(-c2ccccc2)nc2c3ccccc3ccn12 do in these assays?
mHTT CaM bind: -14; Pf apPOL inh: 9

What do the screens show for `Cc1cccc(NC(=O)c2cccs2)n1`?
Pf apPOL inh: 0

How did Cc1cc(C2(c3cc(C)c(O)c(C)c3)CCCCC2)cc(C)c1O do in these assays?
Pf apPOL inh: -10

Results for CCc1ccc(S(=O)(=O)N=C2C=C(Nc3cccc(C(=O)O)c3)C(=O)c3ccccc32)cc1 ?
mHTT CaM bind: 80*; Pf apPOL inh: -3

Results for O=C1S/C(=C\c2ccccc2F)C(=O)N1CNc1cccc([N+](=O)[O-])c1 ?
mHTT CaM bind: -2; Pf apPOL inh: -2

What do the screens show for `Cc1ccc(OCC(O)CN2CCN(c3ccccc3)CC2)c(C)c1` (centres undefined)?
mHTT CaM bind: 14; Pf apPOL inh: 2

How did CC(=O)N1c2c(cc(Br)cc2S(=O)(=O)N2CCc3ccccc3C2)CC1C (centres undefined) do in these assays?
mHTT CaM bind: 58*; Pf apPOL inh: -3

How did COc1ccc(Cl)cc1S(=O)(=O)NCCC1CCN(C(=O)c2ccccc2)CC1 do in these assays?
mHTT CaM bind: 77*; Pf apPOL inh: -3

What do the screens show for `Nc1cc(N)cc(Oc2cc(N)cc(N)c2)c1`?
mHTT CaM bind: 95*

What do the screens show for `Cc1ccc(S(=O)(=O)N2CCC(Oc3cccc(C(F)(F)F)c3)CC2)cc1`?
mHTT CaM bind: 95*; Pf apPOL inh: -10

How did CC(C)(C)N=C1Nc2ncccc2NC12CCCN(C(=O)c1cc(-c3cccs3)[nH]n1)C2 (centres undefined) do in these assays?
mHTT CaM bind: 10; Pf apPOL inh: -3

Results for Cc1ccc(C(=O)NCC2CCCCC2)c(C2CCN(C(=O)C(C)C)CC2)n1 ?
mHTT CaM bind: 10; Pf apPOL inh: -5

What do the screens show for `O=C(Cc1cccc(C(F)(F)F)c1)N1CCCn2nc(-c3cccs3)cc2C1`?
mHTT CaM bind: 16; Pf apPOL inh: -3

What do the screens show for `COc1cc(OC)c2ccc(=O)oc2c1C(CCN1CCOCC1)c1ccc2c(c1)OCO2` (centres undefined)?
mHTT CaM bind: 41; Pf apPOL inh: -9

Results for CC(Oc1ccccc1F)C(=O)NCCOc1ccc(-c2ccccn2)nn1 (centres undefined) ?
mHTT CaM bind: 100*; Pf apPOL inh: -9

How did CNC(=O)c1csc(N2CCCC2)n1 do in these assays?
mHTT CaM bind: -4; Pf apPOL inh: -1

What do the screens show for `COc1ccc(C2=NN3C(C2)c2cc(OC)ccc2OC3c2cc(OC)c(OC)c(OC)c2)cc1` (centres undefined)?
mHTT CaM bind: 59*; Pf apPOL inh: -16

How did COc1cc(CNc2ccc(C)c(C)c2)cc(OC)c1 do in these assays?
mHTT CaM bind: 69*; Pf apPOL inh: 0

What do the screens show for `Cc1oc2c(F)c(F)c(F)c(F)c2c1-c1noc(C(C)(C)C)n1`?
Pf apPOL inh: -4

How did CCc1nn(-c2ccc(OC)cc2)c(CC)c1C(=O)N1CCOCC1 do in these assays?
mHTT CaM bind: 1; Pf apPOL inh: 0

How did COc1cc(/C=C2\C(=O)ON=C2C)cc(Cl)c1OCc1ccccc1F do in these assays?
mHTT CaM bind: 60*; Pf apPOL inh: -5

Results for C=CCc1cccc(C=NNC(N)=S)c1O ?
mHTT CaM bind: 94*; Pf apPOL inh: 56*

How did O=C(Cc1ccc(F)cc1)NCCOc1ccc(-c2ccc(F)cc2)nn1 do in these assays?
mHTT CaM bind: 0; Pf apPOL inh: 0

Results for COc1ccc(C(=O)Nc2nc(CC(=O)Nc3ccc4c(c3)OCCO4)cs2)cc1 ?
mHTT CaM bind: 17; Pf apPOL inh: -2

How did CCNC(=O)c1nc(N(C)C)c2c(C)scc2n1 do in these assays?
mHTT CaM bind: 20; Pf apPOL inh: 0

What do the screens show for `CCOC(CNC(=O)c1ccc2c(c1)ncn2-c1ccc(C)c(Cl)c1)OCC`?
mHTT CaM bind: 9; Pf apPOL inh: 26

How did O=C(NCc1cccnc1)c1cc2c(s1)CN(C1CC1)C2 do in these assays?
mHTT CaM bind: 3; Pf apPOL inh: -3

How did Cc1c(N=Cc2cc([N+](=O)[O-])c(Cl)cc2Cl)c(=O)n(-c2ccccc2)n1C do in these assays?
mHTT CaM bind: 0; Pf apPOL inh: -1

Results for COc1cc(C)ccc1OCC1CN(C(=O)c2ccccc2C)CCO1 (centres undefined) ?
mHTT CaM bind: 8; Pf apPOL inh: -3

How did O=C(Nc1nccs1)C1CC(=O)N(CCc2c[nH]c3ccc(Cl)cc23)C1 (centres undefined) do in these assays?
mHTT CaM bind: 63*; Pf apPOL inh: 0

Results for Cc1cccc(NC(=O)N2CCN(Cc3nc4cccnc4n3-c3ccccc3)CC2)c1C ?
mHTT CaM bind: -1; Pf apPOL inh: 0

Results for CC1(C)CC(=O)C2=C(C1)Nc1nc(-c3cccc(Cl)c3)nn1C2c1ccc2c(c1)OCO2 (centres undefined) ?
mHTT CaM bind: 61*; Pf apPOL inh: -2

How did COc1ccc(C)cc1NC(=O)N1CCC(c2nc3ccncc3n2CC(C)C)C1 (centres undefined) do in these assays?
mHTT CaM bind: 8; Pf apPOL inh: -6

Results for CNC(=O)C1=CCN(C(=O)NC(C)(C)C)CC1 ?
mHTT CaM bind: 2; Pf apPOL inh: 0

What do the screens show for `COc1ccc(NC(=O)CN2C(=O)C(c3ccc(C)cc3)=NC23CCCCC3)cc1`?
mHTT CaM bind: -1; Pf apPOL inh: -9

Screening data: PubChem BioAssay, University of Kansas High Throughput Screening Laboratory
